# Assay results published in PubChem BioAssay (EPA / NIEHS).
# Inconclusive results are not listed. Calls of active or inactive are those of the source. How the source made its calls, unless noted: active means hit-call score of the fitted dose curve at least 0.9, where 1 is the maximum; inconclusive means response in the unintended direction; inactive means score below 0.9.
# How the values were obtained:
# [1] = ATG_TAL_CIS: Attagene CIS-FACTORIAL HepG2 Assay for human TAL Basal Promoter (AID 2282966; active means hit-call score of the fitted dose curve at least 0.9, where 1 is the maximum; inactive means score below 0.9;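 further: background control endpoint measuring basal TAL promoter reporter mRNA not a specific factor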); conditions: HepG2 Attagene cis-factorial TAL promoter reporter; actives raise or lower the signal
# Summary of the method: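 RT-PCR plus capillary electrophoresis quantifies reporter mRNA induction in transiently transfected HepG2 cells after 24 h chemical treatment. DMSO serves as negative control and baseline for bidirectional fitting.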
# [2] = ATG_TGFb_CIS: Attagene CIS-FACTORIAL HepG2 Assay for human Transforming Growth Factor (TGF) (AID 2282967; active means hit-call score of the fitted dose curve at least 0.9, where 1 is the maximum; inactive means score below 0.9); conditions: HepG2 Attagene CIS TGFb reporter, mRNA transcription; actives raise or lower the signal
# Summary of the method: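 Cells were dosed for 24 hours, after which total RNA was reverse-transcribed and reporter sequences amplified, labeled and sized by capillary electrophoresis. Activity was fitted in both directions against DMSO.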
# [3] = ATG_VDRE_CIS: Attagene CIS-FACTORIAL HepG2 Assay for human Vitamin D Receptor Element (VDRE) (AID 2282968; active means hit-call score of the fitted dose curve at least 0.9, where 1 is the maximum; inactive means score below 0.9); conditions: HepG2 VDRE cis-reporter transcription, actives raise or lower the signal
# Summary of the method: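 Cell-based multiplexed reporter format in human liver HepG2 cells, 24 h post-dose. Fluorescence from capillary electrophoresis of reporter cDNA gives the signal, with DMSO as negative control and baseline.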
# [4] = molecular target: X-box-binding protein 1 (Homo sapiens) (UniProt P17861); assay: ATG_Xbp1_CIS: Attagene CIS-FACTORIAL HepG2 Assay for human X-box Binding Protein 1 (XBP1) (AID 2282972; active means hit-call score of the fitted dose curve at least 0.9, where 1 is the maximum; inactive means score below 0.9); conditions: HepG2 XBP1 cis-element reporter, Attagene multiplex; actives raise or lower the signal
# Summary of the method: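 HepG2, transient MRTU transfection (cis-promoter driven), 24 h compound exposure. Total RNA → oligo(dT) RT → PCR → 6-FAM labeling → HpaI cut → CE. Bidirectional fit vs DMSO.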
# [5] = ATG_M_19_TRANS: Attagene TRANS-FACTORIAL HepG2 Assay for M19 Transcription Factor (Internal Marker) (AID 2282974); conditions: HepG2 Attagene TRANS-FACTORIAL M19 internal marker reporter
# Summary of the method: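 After transfection of HepG2 with GAL4-UAS-driven reporter constructs, cells are dosed for 24 h. Total RNA is reverse-transcribed, reporter sequences PCR-amplified and labelled, then HpaI-digested and sized by capillary electrophoresis.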
# [6] = ATG_Hpa5_TRANS: Attagene TRANS-FACTORIAL HepG2 Assay for human GAL4-Hpa5 Hepatocyte Transcription Factor Basal Promoter (AID 2282975); conditions: HepG2 Attagene GAL4-Hpa5 transcription reporter;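 further: hits are increases in reporter mRNA over DMSO baseline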
# Summary of the method: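 Basal-promoter GAL4 background control within the HepG2 trans-factorial panel of transiently transfected reporter units. Reporter mRNA is measured 24 h after dosing by RT-PCR and capillary electrophoresis, fitted for gain of signal versus DMSO.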
# [7] = molecular target: Estrogen-related receptor gamma (Homo sapiens) (UniProt P62508); assay: ATG_ERRg_TRANS: Attagene TRANS-FACTORIAL HepG2 Assay for human Estrogen-Related Receptor gamma (ERRg) (AID 2282977); conditions: HepG2 Attagene TRANS reporter, ERRg transactivation;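 further: hits increase reporter signal over DMSO so potencies reflect activators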
# Summary of the method: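 Transient HepG2 transfectants, 24 h compound exposure, GAL4-UAS reporter mRNA by RT-PCR/6-FAM labelling/capillary electrophoresis; positive direction vs DMSO.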
# [8] = molecular target: Hepatocyte nuclear factor 4-alpha (Homo sapiens) (UniProt P41235); assay: ATG_HNF4a_TRANS: Attagene TRANS-FACTORIAL HepG2 Assay for human Hepatocyte Nuclear Factor 4 alpha (HNF4a) (AID 2282982); conditions: HepG2 HNF4a transactivation reporter, mRNA readout
# Summary of the method: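 Gain-of-signal mRNA induction, relative to DMSO vehicle, was read after 24 h compound treatment of HepG2 cells bearing transfected GAL4-UAS reporters. Detection used RT-PCR, 6-FAM primer extension and capillary electrophoresis.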
# [9] = ATG_M_32_TRANS: Attagene TRANS-FACTORIAL HepG2 Assay for M32 Transcription Factor (Internal Marker) (AID 2282984); conditions: HepG2 Attagene TRANS M32 internal marker reporter
# Summary of the method: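 Capillary electrophoresis of 6-FAM-labelled reporter fragments gives the signal; data fitted for gain over DMSO negative control. Source: HepG2 cells bearing transient multiple reporter transcription units, 24 h exposure.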
# [10] = molecular target: Nuclear receptor subfamily 4 group A member 2 (Homo sapiens) (UniProt P43354); assay: ATG_NURR1_TRANS: Attagene TRANS-FACTORIAL HepG2 Assay for human Nuclear Receptor Related Protein 1 (NURR1) (AID 2282985); conditions: HepG2 Attagene TRANS reporter, mRNA readout
# Summary of the method: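 HepG2 / transient MRTU transfection / 24 h compound exposure / RT-PCR + CE fluorescence of reporter mRNA / gain-of-signal vs DMSO.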
# [11] = molecular target: Transcriptional activator Myb (Homo sapiens) (UniProt P10242); assay: ATG_Myb_CIS: Attagene CIS-FACTORIAL HepG2 Assay for human Myeloblastosis (Myb) Proto-Oncogene Transcription Factor (AID 2282986; active means hit-call score of the fitted dose curve at least 0.9, where 1 is the maximum; inactive means score below 0.9); conditions: HepG2 Attagene CIS-FACTORIAL Myb reporter transcription; actives raise or lower the signal
# Summary of the method: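 Endogenous transcription factor activity at a Myb-responsive cis element is reported in human liver HepG2 cells after 24 h chemical treatment. Reporter mRNA is detected by RT-PCR and capillary electrophoresis fluorescence, with DMSO as baseline.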
# [12] = molecular target: Estrogen receptor (Homo sapiens) (UniProt P03372); assay: ATG_ERa_TRANS: Attagene TRANS-FACTORIAL HepG2 Assay for human Estrogen Receptor alpha (ERa) (AID 2282970); conditions: HepG2 Attagene TRANS ERa GAL4 reporter, mRNA
# Summary of the method: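 Cells: HepG2, transiently transfected. Construct: GAL4-UAS reporter units regulated by exogenous NR-Gal4 chimeras. Time: 24 h. Detection: reporter mRNA by RT-PCR, capillary electrophoresis, fluorescence. Baseline: DMSO, upward fitting.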
# [13] = molecular target: Bile acid receptor (Homo sapiens) (UniProt Q96RI1); assay: ATG_FXR_TRANS: Attagene TRANS-FACTORIAL HepG2 Assay for Farnesoid X Receptor (FXR) (AID 2282979); conditions: HepG2 Attagene TRANS FXR-GAL4 reporter transcription;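 further: hits raise reporter mRNA above DMSO so AC50 marks FXR activation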
# Summary of the method: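 Reporter transcripts from transfected HepG2 cells were measured 24 h after dosing, using RT-PCR with capillary electrophoresis of 6-FAM-labelled fragments. The read-out reflects activity of exogenous FXR-Gal4 chimera on GAL4-UAS units, with induction relative to DMSO.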
# [14] = molecular target: Oxysterols receptor LXR-beta (Homo sapiens) (UniProt P55055); assay: ATG_LXRb_TRANS: Attagene TRANS-FACTORIAL HepG2 Assay for human Liver X Receptor beta (LXRb) (AID 2282981); conditions: HepG2 Attagene TRANS GAL4-LXRb reporter, mRNA
# Summary of the method: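 Gain-of-signal mRNA reporter endpoint, DMSO as negative control. Transiently transfected HepG2 cells carrying the NR-Gal4 chimera and GAL4-UAS reporter units were treated 24 h; transcripts quantified by RT-PCR and capillary electrophoresis fluorescence.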
# [15] = ATG_M_06_TRANS: Attagene TRANS-FACTORIAL HepG2 Assay for M06 Transcription Factor (Internal Marker) (AID 2282983); conditions: HepG2 Attagene TRANS M06 internal marker reporter
# Summary of the method: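 Cells: HepG2, transient multi-reporter transfection. Exposure: 24 h. Detection: RT-PCR, 6-FAM labelling, HpaI digestion (2 h, 37 °C), capillary electrophoresis. Baseline: DMSO.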
# [16] = molecular target: Androgen receptor (Homo sapiens) (UniProt P10275); assay: ATG_AR_TRANS: Attagene TRANS-FACTORIAL HepG2 Assay for human Androgen Receptor (AR) (AID 2282973); conditions: HepG2 Attagene TRANS-FACTORIAL AR reporter transcription
# Summary of the method: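 Transcriptional activity of an exogenous AR–Gal4 fusion read as GAL4-UAS reporter transcript levels in transfected human HepG2 cells after 24 h dosing. Detection via RT-PCR, 6-FAM labelling, HpaI digest and capillary electrophoresis; increase over DMSO baseline.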
# [17] = ATG_GAL4_TRANS: Attagene TRANS-FACTORIAL HepG2 Assay for GAL4 (Internal Marker) (AID 2282976); conditions: HepG2 Attagene TRANS GAL4 internal marker reporter
# Summary of the method: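 In transfected human HepG2 liver cells dosed 24 h, GAL4 reporter mRNA serves as a baseline marker. Detection by RT-PCR with fluorescent capillary electrophoresis, activity fitted upward relative to DMSO.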
# [18] = molecular target: Glucocorticoid receptor (Homo sapiens) (UniProt P04150); assay: ATG_GR_TRANS: Attagene TRANS-FACTORIAL HepG2 Assay for human Glucocorticoid Receptor (GR) (AID 2282978); conditions: HepG2 Attagene TRANS GR reporter, mRNA transcription;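 further: activators score as hits since higher reporter transcript over DMSO is fitted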
# Summary of the method: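 Multiplexed TRANS reporter system, HepG2; 24 h exposure; RNA → oligo(dT) RT → reporter-specific PCR → 6-FAM primer extension → HpaI cut → CE fluorescence. Gain-of-signal vs DMSO.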
# [19] = molecular target: Nuclear receptor subfamily 1 group I member 3 (Homo sapiens) (UniProt Q14994); assay: ATG_CAR_TRANS: Attagene TRANS-FACTORIAL HepG2 Assay for human Constitutive Androstane Receptor (CAR) (AID 2282969); conditions: HepG2 Attagene TRANS-FACTORIAL CAR reporter;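 further: activators raise reporter mRNA above DMSO so AC50 marks induction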
# Summary of the method: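 HepG2 cells transiently transfected with GAL4-UAS reporter units; TRANS format reads activity of exogenous chimeric NR-Gal4 protein. After 24 h dosing, reporter mRNA quantified by RT-PCR, 6-FAM labelling and capillary electrophoresis; gain of signal fitted against DMSO.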
# Sequence of Estrogen receptor (Homo sapiens) (P03372 whole entry, looked up, the tested form may be a part): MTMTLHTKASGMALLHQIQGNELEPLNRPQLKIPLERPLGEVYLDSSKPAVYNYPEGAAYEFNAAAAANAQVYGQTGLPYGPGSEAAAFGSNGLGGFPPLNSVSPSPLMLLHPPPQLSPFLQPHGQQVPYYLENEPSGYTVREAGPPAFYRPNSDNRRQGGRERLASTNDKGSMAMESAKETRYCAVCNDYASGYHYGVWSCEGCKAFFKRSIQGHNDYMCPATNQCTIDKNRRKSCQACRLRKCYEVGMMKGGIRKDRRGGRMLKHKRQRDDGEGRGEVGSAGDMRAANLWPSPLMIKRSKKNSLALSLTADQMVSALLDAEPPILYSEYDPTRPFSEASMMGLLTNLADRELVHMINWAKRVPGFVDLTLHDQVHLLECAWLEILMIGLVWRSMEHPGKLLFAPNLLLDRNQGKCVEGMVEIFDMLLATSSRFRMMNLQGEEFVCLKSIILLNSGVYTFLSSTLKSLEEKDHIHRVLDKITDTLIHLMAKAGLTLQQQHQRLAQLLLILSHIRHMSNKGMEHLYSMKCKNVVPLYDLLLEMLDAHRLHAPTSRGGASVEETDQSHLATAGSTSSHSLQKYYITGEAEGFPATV
# Sequence of Hepatocyte nuclear factor 4-alpha (Homo sapiens) (P41235 whole entry, looked up, the tested form may be a part): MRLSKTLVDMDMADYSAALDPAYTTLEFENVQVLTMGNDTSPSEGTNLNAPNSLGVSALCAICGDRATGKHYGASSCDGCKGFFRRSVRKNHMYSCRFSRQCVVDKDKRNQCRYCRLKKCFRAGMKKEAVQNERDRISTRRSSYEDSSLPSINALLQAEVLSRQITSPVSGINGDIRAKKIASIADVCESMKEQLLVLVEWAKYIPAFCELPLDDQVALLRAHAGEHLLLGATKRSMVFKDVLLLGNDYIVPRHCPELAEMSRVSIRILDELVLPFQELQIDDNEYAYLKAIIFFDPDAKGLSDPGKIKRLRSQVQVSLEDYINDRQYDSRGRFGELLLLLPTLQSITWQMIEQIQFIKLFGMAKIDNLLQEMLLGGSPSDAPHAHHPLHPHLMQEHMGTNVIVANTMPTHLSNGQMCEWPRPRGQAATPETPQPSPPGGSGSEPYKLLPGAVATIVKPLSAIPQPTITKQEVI
# Sequence of Oxysterols receptor LXR-beta (Homo sapiens) (P55055 whole entry, looked up, the tested form may be a part): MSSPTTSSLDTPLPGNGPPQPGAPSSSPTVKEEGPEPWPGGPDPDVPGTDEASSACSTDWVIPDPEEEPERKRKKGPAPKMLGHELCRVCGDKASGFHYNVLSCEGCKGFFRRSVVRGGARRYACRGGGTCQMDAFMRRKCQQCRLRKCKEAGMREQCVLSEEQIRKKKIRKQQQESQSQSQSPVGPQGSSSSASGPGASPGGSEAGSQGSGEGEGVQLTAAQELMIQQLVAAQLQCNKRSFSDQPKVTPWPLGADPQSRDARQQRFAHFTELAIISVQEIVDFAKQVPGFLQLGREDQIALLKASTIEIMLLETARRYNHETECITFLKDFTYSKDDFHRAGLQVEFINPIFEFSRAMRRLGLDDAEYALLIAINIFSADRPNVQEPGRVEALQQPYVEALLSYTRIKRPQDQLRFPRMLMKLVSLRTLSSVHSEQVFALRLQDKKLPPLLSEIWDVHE
# Sequence of Glucocorticoid receptor (Homo sapiens) (P04150 whole entry, looked up): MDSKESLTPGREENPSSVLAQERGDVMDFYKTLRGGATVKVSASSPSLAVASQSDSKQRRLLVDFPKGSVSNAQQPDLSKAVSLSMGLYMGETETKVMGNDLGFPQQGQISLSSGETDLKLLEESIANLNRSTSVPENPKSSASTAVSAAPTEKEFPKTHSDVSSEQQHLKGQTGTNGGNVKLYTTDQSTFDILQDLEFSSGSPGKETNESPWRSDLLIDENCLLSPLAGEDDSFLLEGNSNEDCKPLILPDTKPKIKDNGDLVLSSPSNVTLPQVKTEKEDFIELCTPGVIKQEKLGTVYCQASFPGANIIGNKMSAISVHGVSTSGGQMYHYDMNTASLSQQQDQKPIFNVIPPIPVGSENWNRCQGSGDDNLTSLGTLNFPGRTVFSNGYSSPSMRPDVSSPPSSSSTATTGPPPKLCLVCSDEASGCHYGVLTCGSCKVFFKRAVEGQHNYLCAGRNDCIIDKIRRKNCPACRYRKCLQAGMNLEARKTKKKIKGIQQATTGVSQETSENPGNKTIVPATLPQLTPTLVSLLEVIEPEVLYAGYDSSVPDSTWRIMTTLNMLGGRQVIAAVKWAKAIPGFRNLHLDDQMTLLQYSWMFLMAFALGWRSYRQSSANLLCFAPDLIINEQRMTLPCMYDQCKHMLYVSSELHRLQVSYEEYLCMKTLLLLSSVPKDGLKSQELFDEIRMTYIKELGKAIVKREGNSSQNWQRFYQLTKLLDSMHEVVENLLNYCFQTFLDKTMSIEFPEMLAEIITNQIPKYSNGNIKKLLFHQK
# Sequence of X-box-binding protein 1 (Homo sapiens) (P17861 whole entry, looked up): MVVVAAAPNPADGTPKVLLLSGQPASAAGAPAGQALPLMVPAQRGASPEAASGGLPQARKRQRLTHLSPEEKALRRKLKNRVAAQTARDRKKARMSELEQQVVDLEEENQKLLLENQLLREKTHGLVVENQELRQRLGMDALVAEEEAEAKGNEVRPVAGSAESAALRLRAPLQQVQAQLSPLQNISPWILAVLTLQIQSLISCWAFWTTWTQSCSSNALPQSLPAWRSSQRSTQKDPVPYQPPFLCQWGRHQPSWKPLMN
# Sequence of Transcriptional activator Myb (Homo sapiens) (P10242 whole entry, looked up): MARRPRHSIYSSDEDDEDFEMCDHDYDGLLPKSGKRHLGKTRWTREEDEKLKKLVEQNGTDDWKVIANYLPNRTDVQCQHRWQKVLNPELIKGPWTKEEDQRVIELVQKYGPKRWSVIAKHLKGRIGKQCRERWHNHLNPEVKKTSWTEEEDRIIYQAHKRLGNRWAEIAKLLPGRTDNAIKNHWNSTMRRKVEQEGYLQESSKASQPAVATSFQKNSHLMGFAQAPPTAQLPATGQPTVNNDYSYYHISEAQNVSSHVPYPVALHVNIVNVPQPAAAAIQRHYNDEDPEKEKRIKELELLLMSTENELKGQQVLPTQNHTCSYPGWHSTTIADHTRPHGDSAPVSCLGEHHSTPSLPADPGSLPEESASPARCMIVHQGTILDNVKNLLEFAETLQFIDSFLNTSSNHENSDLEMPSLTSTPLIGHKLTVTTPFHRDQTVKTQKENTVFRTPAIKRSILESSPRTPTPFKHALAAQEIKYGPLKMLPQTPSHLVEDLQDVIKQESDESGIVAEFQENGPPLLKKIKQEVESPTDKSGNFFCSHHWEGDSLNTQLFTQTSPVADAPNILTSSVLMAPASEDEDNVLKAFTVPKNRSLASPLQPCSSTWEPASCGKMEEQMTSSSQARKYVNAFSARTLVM
# Sequence of Bile acid receptor (Homo sapiens) (Q96RI1 whole entry, looked up, the tested form may be a part): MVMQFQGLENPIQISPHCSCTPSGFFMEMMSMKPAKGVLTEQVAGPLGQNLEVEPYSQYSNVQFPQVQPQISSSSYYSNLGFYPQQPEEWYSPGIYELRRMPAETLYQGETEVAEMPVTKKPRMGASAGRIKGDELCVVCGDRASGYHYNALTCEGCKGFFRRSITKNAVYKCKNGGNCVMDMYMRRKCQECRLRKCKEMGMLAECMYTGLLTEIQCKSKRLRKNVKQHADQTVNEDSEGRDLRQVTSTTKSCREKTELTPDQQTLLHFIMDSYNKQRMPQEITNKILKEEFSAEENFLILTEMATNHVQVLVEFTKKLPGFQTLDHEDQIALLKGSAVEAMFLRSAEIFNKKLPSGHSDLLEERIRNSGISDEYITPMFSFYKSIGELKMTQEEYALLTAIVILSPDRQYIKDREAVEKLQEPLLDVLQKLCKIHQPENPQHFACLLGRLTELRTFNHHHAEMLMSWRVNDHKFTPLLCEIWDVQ
# Sequence of Nuclear receptor subfamily 4 group A member 2 (Homo sapiens) (P43354 whole entry, looked up): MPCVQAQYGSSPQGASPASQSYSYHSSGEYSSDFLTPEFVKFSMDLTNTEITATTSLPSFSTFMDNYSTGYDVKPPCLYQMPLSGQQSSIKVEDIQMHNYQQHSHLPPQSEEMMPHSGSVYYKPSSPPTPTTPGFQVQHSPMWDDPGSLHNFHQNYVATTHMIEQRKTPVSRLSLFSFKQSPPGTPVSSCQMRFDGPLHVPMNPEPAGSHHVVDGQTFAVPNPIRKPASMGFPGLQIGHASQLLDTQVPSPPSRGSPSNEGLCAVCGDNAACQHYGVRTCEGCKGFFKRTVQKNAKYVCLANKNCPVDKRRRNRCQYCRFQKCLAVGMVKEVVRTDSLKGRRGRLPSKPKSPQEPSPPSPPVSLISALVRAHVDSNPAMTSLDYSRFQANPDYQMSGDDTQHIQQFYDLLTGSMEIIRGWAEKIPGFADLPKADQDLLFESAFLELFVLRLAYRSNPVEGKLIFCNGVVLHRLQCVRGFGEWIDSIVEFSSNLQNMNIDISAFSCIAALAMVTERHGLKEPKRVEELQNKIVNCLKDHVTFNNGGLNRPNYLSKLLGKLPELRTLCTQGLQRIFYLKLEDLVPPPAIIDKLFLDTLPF
# Sequence of Estrogen-related receptor gamma (Homo sapiens) (P62508 whole entry, looked up, the tested form may be a part): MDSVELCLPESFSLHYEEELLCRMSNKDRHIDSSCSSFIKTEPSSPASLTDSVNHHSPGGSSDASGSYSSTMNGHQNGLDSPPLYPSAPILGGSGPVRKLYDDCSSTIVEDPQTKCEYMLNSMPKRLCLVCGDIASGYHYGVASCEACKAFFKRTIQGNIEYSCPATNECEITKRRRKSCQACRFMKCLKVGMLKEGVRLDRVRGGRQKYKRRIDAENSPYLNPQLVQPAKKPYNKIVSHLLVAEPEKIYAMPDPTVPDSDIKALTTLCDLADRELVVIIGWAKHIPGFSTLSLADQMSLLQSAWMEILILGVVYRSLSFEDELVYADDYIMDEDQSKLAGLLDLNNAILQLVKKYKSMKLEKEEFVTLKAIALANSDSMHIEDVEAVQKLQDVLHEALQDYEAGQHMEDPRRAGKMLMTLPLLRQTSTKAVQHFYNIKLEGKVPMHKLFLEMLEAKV
structure (smiles),measurement,setting,value
CCC(C)(CC)c1cc(NC(=O)c2c(OC)cccc2OC)on1,outcome,[1],inactive
same,outcome,[2],inactive
same,AC50,[3],0.977 µM (active)
same,outcome,[4],inactive
same,outcome,[5],inactive
same,outcome,[6],inactive
same,outcome,[7],inactive
same,outcome,[8],inactive
same,outcome,[9],inactive
same,outcome,[10],inactive
same,outcome,[11],inactive
CCCCCCCCCC[N+](C)(C)CCCCCCCCCC,outcome,[1],inactive
same,outcome,[2],inactive
same,AC50,[3],8.67 µM (active)
same,outcome,[12],inactive
same,outcome,[13],inactive
same,outcome,[14],inactive
same,outcome,[8],inactive
same,outcome,[15],inactive
same,outcome,[9],inactive
same,outcome,[10],inactive
same,outcome,[11],inactive
c1ccc(-c2ccccc2)cc1,outcome,[1],inactive
same,outcome,[2],inactive
same,outcome,[12],inactive
same,outcome,[4],inactive
same,outcome,[16],inactive
same,outcome,[5],inactive
same,outcome,[17],inactive
same,outcome,[18],inactive
same,outcome,[13],inactive
same,outcome,[9],inactive
same,outcome,[10],inactive
same,outcome,[11],inactive
ClC1=C(Cl)[C@]2(Cl)[C@@H]3[C@@H]4C[C@@H]([C@H]5O[C@@H]45)[C@@H]3[C@@]1(Cl)C2(Cl)Cl,outcome,[1],inactive
same,outcome,[2],inactive
same,AC50,[3],17.6 µM (active)
same,AC50,[12],5.89 µM (active)
same,outcome,[4],inactive
same,outcome,[18],inactive
same,outcome,[15],inactive
same,outcome,[9],inactive
same,outcome,[11],inactive
CCC(C)(c1ccc(O)cc1)c1ccc(O)cc1,outcome,[1],inactive
same,outcome,[2],inactive
same,outcome,[19],inactive
same,outcome,[5],inactive
same,outcome,[7],inactive
same,outcome,[13],inactive
same,outcome,[14],inactive
same,outcome,[8],inactive
same,outcome,[15],inactive
same,outcome,[9],inactive
same,outcome,[10],inactive
same,outcome,[11],inactive
ClC1=C(Cl)[C@]2(Cl)[C@@H]3[C@@H](Cl)[C@H]4O[C@H]4[C@@H]3C1(Cl)C2(Cl)Cl,outcome,[1],inactive
same,outcome,[2],inactive
same,outcome,[3],inactive
same,outcome,[12],inactive
same,outcome,[18],inactive
same,outcome,[14],inactive
same,outcome,[15],inactive
same,outcome,[11],inactive
O=C(NC(=O)c1cc(F)c(F)cc1Cl)Nc1cc(F)ccc1N1CCC(C(=O)O)CC1,outcome,[1],inactive
same,outcome,[2],inactive
same,outcome,[3],inactive
same,outcome,[4],inactive
same,outcome,[5],inactive
same,outcome,[17],inactive
same,outcome,[18],inactive
same,outcome,[14],inactive
same,outcome,[8],inactive
same,outcome,[10],inactive
same,outcome,[11],inactive
O=C(O)C(F)(F)C(F)(F)C(F)(F)C(F)(F)C(F)(F)F,outcome,[1],inactive
same,outcome,[2],inactive
same,outcome,[3],inactive
same,outcome,[5],inactive
same,outcome,[18],inactive
same,outcome,[8],inactive
same,outcome,[15],inactive
same,outcome,[10],inactive
same,outcome,[11],inactive
CCSC(=O)N(CC)C1CCCCC1,outcome,[1],inactive
same,outcome,[2],inactive
same,AC50,[3],18.1 µM (active)
same,outcome,[12],inactive
same,outcome,[5],inactive
same,outcome,[14],inactive
same,outcome,[11],inactive
